Results filed as inconclusive are left out. Active and inactive are the calls of the source. How the source made its calls: active means hit-call score of the fitted dose curve at least 0.9, where 1 is the maximum; inconclusive means response in the unintended direction; inactive means score below 0.9.
molecular target: human Dopamine Transporter (DAT), SLC6A3 (gene 6531) (UniProt Q01959); test: NVS_TR_hDAT: NovaScreen (NVS) Transporter Assay for human Dopamine Transporter (DAT) (AID 2283374)
Experimental: NVS_TR_hDAT is a biochemical, single-readout assay that uses extracted gene-proteins in a cell-free assay. Measurements were taken 1 hour after chemical dosing in a 96-well plate.NVS_TR_hDAT is one of one assay component(s) measured or calculated from the NVS_TR_hDAT assay. It is designed to make measurements of radioligand binding, a form of binding reporter, as detected with scintillation counting signals by Filter-based radiodetection technology.Data from the assay component NVS_TR_hDAT was analyzed into 1 assay endpoint. This assay endpoint, NVS_TR_hDAT, was analyzed in the positive analysis fitting direction relative to DMSO as the negative control and baseline of activity. Using a type of binding reporter, loss-of-signal activity can be used to understand changes in the binding as they relate to the gene SLC6A3. Furthermore, this assay endpoint can be referred to as a primary readout, because the performed assay has only produced 1 assay endpoint. To generalize the intended target to other relatable targets, this assay endpoint is annotated to the transporter intended target family, where the subfamily is neurotransmitter transporter.
Binding assays used specific radioligands (tritiated, iodinated) with non-radioactive competitive displacement ligands in agonist or antagonist protocols (as indicated) and various reference compounds and inhibitors to titrate specific binding to receptors and transporters. Most enzyme assays (CYPs, kinases, phosphatases, proteases, HDACs) used recombinant protein and specific substrates (fluorescence mostly, some colorimetric and radioactive) and inhibitors, followed by a biochemical separation of substrate and product. All assays for the biochemical HTS were initially run in duplicate at a single concentration (10 uM for CYP450 assays and 25 uM for all others). […] Each assay was run with positive and negative controls, and concurrent controls on every plate. The follow-up (secondary) screen tested active chemical-pairs in concentration series, as well as a few additional assays not tested in the primary screen, some selected negative inactives, and several cases re-run in the concentration series for confirmatory purposes.

Sequence of human Dopamine Transporter (DAT), SLC6A3 (gene 6531) (Q01959 whole entry, looked up): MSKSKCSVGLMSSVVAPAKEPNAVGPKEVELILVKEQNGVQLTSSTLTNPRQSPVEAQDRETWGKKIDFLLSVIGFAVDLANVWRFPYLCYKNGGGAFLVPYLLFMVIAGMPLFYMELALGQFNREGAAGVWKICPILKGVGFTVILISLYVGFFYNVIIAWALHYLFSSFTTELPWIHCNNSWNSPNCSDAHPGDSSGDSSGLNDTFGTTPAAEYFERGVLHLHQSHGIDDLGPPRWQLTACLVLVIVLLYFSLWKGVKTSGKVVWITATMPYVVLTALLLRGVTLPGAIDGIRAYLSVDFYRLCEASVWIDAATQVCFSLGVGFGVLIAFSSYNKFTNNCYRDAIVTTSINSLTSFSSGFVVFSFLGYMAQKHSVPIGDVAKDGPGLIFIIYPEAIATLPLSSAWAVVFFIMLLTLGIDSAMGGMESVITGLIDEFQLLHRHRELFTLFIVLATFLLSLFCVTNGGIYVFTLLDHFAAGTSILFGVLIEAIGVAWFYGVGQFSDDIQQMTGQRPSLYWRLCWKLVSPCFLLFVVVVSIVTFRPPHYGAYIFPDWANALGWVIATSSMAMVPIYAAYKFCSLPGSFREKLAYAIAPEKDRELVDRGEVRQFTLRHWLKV

AC50, active:
COc1cccc(-c2ccc(/C=C\CN3CCCCCC3)cc2Cl)c1 5.87 µM
CNS(=O)(=O)c1cc(C(=O)N2CCC(CCN3C4CCC3CC(n3c(C)nc5ccccc53)C4)(c3cccc(F)c3)CC2)c(Cl)cc1F (stereo unspecified) 8.74 µM
Oc1ccc2c(c1)-c1ccccc1C2 10.9 µM
CC(C)CCCCCCCOC(=O)CCCCC(=O)OCCCCCCCC(C)C 25 µM
Nc1ccc(Nc2ccccc2)cc1 7.42 µM
CCc1cc(SCc2sc(-c3ccc(C(F)(F)F)cc3)nc2CN2CCN(c3ccc(OC)cc3)CC2)ccc1OCC(=O)O 13.9 µM
CCOc1cccc(-n2cc(C(=O)N3CCN(c4cc(C(=O)O)c5ccccc5c4)CC3)nc2-c2ccc(C)cc2)c1 8.21 µM
CNCc1ccc(NC(=O)c2c[nH]c3c2C(=O)CCC3)cc1 13.8 µM
Cc1[nH]cnc1C[C@H]1CCc2c(C)c3ccccc3n2C1=O 11.6 µM
O=c1[nH]c2ccc(S(=O)CCN3CCC(Cc4ccc(F)cc4)CC3)cc2o1 (stereo unspecified) 3.16 µM
CCn1nc(Cc2ccccc2)cc1C1CCN(C[C@H]2C[C@H](N(C)[C@@H](C(=O)O)C(C)C)C[C@@H]2c2cccc(F)c2)CC1 9.06 µM
CCOC(=O)c1ccc(C2CCC(NC[C@H](O)COc3ccc(O)c(NS(C)(=O)=O)c3)CC2)cc1 (stereo partly specified) 0.321 µM
CCOC(=O)COc1ccc2c(c1)CC(NCC(O)c1cccc(Cl)c1)CC2 (stereo unspecified) 0.124 µM
CCCCCCc1ccc(O)cc1O 10 µM
O=C(OC[C@H]1O[C@@H](OC(=O)c2cc(O)c(O)c(OC(=O)c3cc(O)c(O)c(O)c3)c2)[C@H](OC(=O)c2cc(O)c(O)c(OC(=O)c3cc(O)c(O)c(O)c3)c2)[C@@H](OC(=O)c2cc(O)c(O)c(OC(=O)c3cc(O)c(O)c(O)c3)c2)[C@@H]1OC(=O)c1cc(O)c(O)c(OC(=O)c2cc(O)c(O)c(O)c2)c1)c1cc(O)c(O)c(OC(=O)c2cc(O)c(O)c(O)c2)c1 2.65 µM
O=C(O)CC(O)C(=O)O (stereo unspecified) 4.96 µM
CCC(C)(C)C(=O)O[C@H]1C[C@@H](C)C=C2C=C[C@H](C)[C@H](CC[C@@H]3C[C@@H](O)CC(=O)O3)[C@H]21 25 µM

outcome, inactive:
CC/C(=C\C(=N/O)C(N)=O)C(C)[N+](=O)[O-] (stereo unspecified)
CC(C)CCO
CC(=O)OCCC(C)C
CCCC(=O)OCC
